GC-B act: human GC-B receptor activators, primary screen, HEK293 GC-B cells, cGMP TR-FRET, EC30 CNP. Atrial natriuretic peptide receptor 2 (Homo sapiens), P20594. AID 1920062, 2024. 0% at EC30 CNP, 100% saturating CNP. activation, % at 10 µM. 370,000 compounds, 0.11% hits;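 active = activation at 10 µM reaching about 35% in either raw or pattern-adjusted values, limit read from the data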
Target sequence (P20594 whole entry, looked up): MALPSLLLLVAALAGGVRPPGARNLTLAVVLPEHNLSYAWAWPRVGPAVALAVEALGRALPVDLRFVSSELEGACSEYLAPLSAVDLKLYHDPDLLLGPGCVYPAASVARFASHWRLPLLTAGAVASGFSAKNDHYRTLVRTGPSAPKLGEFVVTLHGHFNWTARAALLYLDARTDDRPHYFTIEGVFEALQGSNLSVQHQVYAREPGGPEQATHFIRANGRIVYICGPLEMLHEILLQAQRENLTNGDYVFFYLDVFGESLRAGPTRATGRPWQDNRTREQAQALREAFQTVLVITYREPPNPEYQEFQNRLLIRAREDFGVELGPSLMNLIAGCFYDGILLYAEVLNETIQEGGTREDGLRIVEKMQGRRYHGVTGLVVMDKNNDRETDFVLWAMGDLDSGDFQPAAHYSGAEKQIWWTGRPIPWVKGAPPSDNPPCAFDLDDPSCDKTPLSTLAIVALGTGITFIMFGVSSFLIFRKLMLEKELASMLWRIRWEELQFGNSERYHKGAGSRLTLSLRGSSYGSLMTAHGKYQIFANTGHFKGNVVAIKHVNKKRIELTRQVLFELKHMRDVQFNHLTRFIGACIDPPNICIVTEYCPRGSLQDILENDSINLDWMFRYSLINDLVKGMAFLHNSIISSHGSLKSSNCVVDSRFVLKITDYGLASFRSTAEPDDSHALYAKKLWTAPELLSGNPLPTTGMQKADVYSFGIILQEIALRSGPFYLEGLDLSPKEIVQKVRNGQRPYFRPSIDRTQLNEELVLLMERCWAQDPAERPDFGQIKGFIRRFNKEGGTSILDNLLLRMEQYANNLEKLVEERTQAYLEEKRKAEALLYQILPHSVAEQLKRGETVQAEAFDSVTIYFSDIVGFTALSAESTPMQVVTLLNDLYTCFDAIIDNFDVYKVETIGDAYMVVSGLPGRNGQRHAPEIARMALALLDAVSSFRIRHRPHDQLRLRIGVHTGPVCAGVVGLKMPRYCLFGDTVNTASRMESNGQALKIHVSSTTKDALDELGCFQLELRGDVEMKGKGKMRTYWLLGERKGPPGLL
Granule exo inh: LAMP-1 surface exposure blockers, TALL-104 cells – cell-based, flow cytometry, MLPCN library, primary screen. TALL-104 LAMP-1 surface exposure; cells stimulated with thapsigargin and PMA. inhibition, % at 10 µM. 360,000 compounds, 0.66% hits. AID 651702, 2012;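 active = inhibition above about 55%, limit read from the data; inconclusive = no clear call, values can overlap the other calls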
Myeloid diff 2: induction of myeloid progenitor differentiation, primary screen, cell-based, flow cytometry, MLPCN library; ER-HoxA9 myeloid progenitors, lysozyme-GFP differentiation; calls only at 10 µM; 360,000 compounds, 1% hits; AID 624256, 2012;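 active = normalized GFP-positive differentiation at or above the plate's own cutoff, the solvent-only control mean plus 3 SD; inconclusive = no clear call, values can overlap the other calls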;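 also: cells exposed to compound for four days before flow analysis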
NPR1 activator: GC-A stimulated cGMP production enhancers – HEK293 GC-A cells, cGMP TR-FRET, EC30 ANP, primary screen; Atrial natriuretic peptide receptor 1 (Homo sapiens), P16066; 0% at EC30 ANP, 100% saturating ANP; 370,000 compounds, 0.14% hits; activation, % at 10 µM; in the data active = activation above about 40%
An asterisk follows results filed as active. Compounds with a hit are over-represented: about 1.8% of the library has one in this group of screens.

COC(=O)C1CN(C2CC2)CCS(=O)(=O)N1Cc1cn(Cc2ccc(Cl)cc2)nn1 (centres undefined) was read as GC-B act 7.2 and NPR1 activator 1.3.
COc1ccc2cc(C(=O)C3CCCN(C(=O)c4cccnc4)C3)ccc2c1 (centres undefined) was read as GC-B act 6.4, Granule exo inh 9.0, Myeloid diff 2 inactive and NPR1 activator -2.6.
For Cc1ccnc(N/C=C(/NC(=O)c2ccccc2)C(=O)N/N=C\c2ccc(Cl)cc2)n1 the results were GC-B act 2.5, Granule exo inh -3.3, Myeloid diff 2 inactive and NPR1 activator 52.3*.
Screening CC(C)COc1ccc(-c2nnc(-c3ccco3)o2)cc1 returned GC-B act -5.0, Granule exo inh 4.7, Myeloid diff 2 inactive and NPR1 activator -2.7.
`Cc1ccccc1N(C(=O)c1csnn1)C(C(=O)NC1CCCCC1)c1ccncc1` (centres undefined) gave GC-B act -6.1, Granule exo inh 9.6, Myeloid diff 2 active and NPR1 activator -0.9.
O=C(Nc1sc2c(c1-c1nc3ccccc3s1)CCNC2)C(F)(F)F was read as GC-B act -10.1 and NPR1 activator -7.8.
CCOC(=O)C1=C[C@@H](c2ccccc2)N(S(=O)(=O)c2ccc(C)cc2)[C@H]1c1ccc(OC)cc1 was read as GC-B act -13.4, Granule exo inh 27.1, Myeloid diff 2 inactive and NPR1 activator -7.4.
For CCC1CN2CCc3cc(OC)c(OC)cc3C2CC1CC1c2cc(OC)c(OC)cc2CCN1C(=O)C(Cc1c[nH]c2ccccc12)NC(=O)OC(C)(C)C (centres undefined) the results were GC-B act 1.7, Granule exo inh 0.4, Myeloid diff 2 active and NPR1 activator -3.0.
CC1=C(C(=O)Nc2ccccc2C(=O)NC2CCC(C)CC2)SCCO1 (centres undefined) was read as GC-B act -0.1, Granule exo inh 2.9, Myeloid diff 2 active and NPR1 activator 4.7.
CN(C)CCNc1ncnc2c1sc1nc(-c3ccccc3)c3c(c12)CCCC3 was read as GC-B act -6.4, Granule exo inh 29.6, Myeloid diff 2 active and NPR1 activator -8.4.
For CC(=O)N1CCCC(C)(C(=O)Nc2ccc3oc(C)nc3c2)C1 (centres undefined) the results were GC-B act -1.0, Granule exo inh 1.3, Myeloid diff 2 inactive and NPR1 activator 1.2.
`Cc1ccnc(NC(=O)Nc2ccc(Br)cc2Cl)c1` gave GC-B act 3.0, Granule exo inh 1.8, Myeloid diff 2 active and NPR1 activator 0.7.
Clc1ccc(N=c2ssnc2Cl)nc1 was read as GC-B act 13.4, Granule exo inh 87.1*, Myeloid diff 2 inactive and NPR1 activator 5.7.
`CCOC(=O)c1cnc2ccc(C(=O)OC)cc2c1NCCc1ccc(OC)c(OC)c1` gave GC-B act 36.2*, Granule exo inh 0.3, Myeloid diff 2 inactive and NPR1 activator 27.6.
For Cc1c(C)c(C)c(CO/N=C/c2cccs2)c(C)c1C the results were GC-B act 7.5, Granule exo inh 88.0*, Myeloid diff 2 inactive and NPR1 activator -1.2.
Screening CC(C)C[C@H]1CN([C@@H](Cc2ccccc2)CN2CCC[C@H]2CN2C(=O)C(=O)NC[C@@H]2Cc2ccc(O)cc2)C(=O)C(=O)N1CC1CCCCCC1 returned GC-B act 4.0, Granule exo inh 0.5, Myeloid diff 2 inactive and NPR1 activator 5.5.
Cn1c(NCC(O)c2ccccc2)nc2c1c(=O)n(Cc1ccc(Cl)cc1)c(=O)n2C (centres undefined) was read as GC-B act 6.6, Granule exo inh -7.9, Myeloid diff 2 inactive and NPR1 activator -0.2.
Screening CC(C)(C)c1ccc(CNc2nc(-c3ccccn3)nnc2-c2ccccc2)cc1 returned GC-B act -2.7 and NPR1 activator 2.5.
`CCCc1ccc(C(O)c2ncc(-c3cccc(F)c3)[nH]2)cc1` (centres undefined) gave GC-B act 2.6, Granule exo inh -9.3, Myeloid diff 2 inactive and NPR1 activator 2.2.
Screening Cc1cc(O)cc2c1O[C@@](C)(CCC[C@@H](C)CCC[C@@H](C)CCCC(C)C)CC2 returned GC-B act -2.9, Granule exo inh -3.9, Myeloid diff 2 inactive and NPR1 activator -9.3.
Screening CCCc1ccc(Oc2cn[nH]c2-c2ccc(O)c(C)c2O)cc1 returned GC-B act 3.5, Granule exo inh 32.6, Myeloid diff 2 inactive and NPR1 activator 46.6*.
Cc1ccc(/C(C#N)=C\c2ccc(N3CCOCC3)o2)cc1 was read as GC-B act 1.4, Granule exo inh 77.8*, Myeloid diff 2 inactive and NPR1 activator 3.3.
For S=C(NCc1ccccc1)Nc1ccncc1 the results were GC-B act -2.4, Granule exo inh 2.3, Myeloid diff 2 active and NPR1 activator 0.9.
For CN1CCN(c2ccc(NC(=S)NC(=O)/C=C/c3ccco3)cc2)CC1 the results were GC-B act -1.0, Granule exo inh 56.7*, Myeloid diff 2 inactive and NPR1 activator 1.2.
`CCCCOCCCNS(=O)(=O)c1ccccc1` gave GC-B act 2.4, Granule exo inh -2.7, Myeloid diff 2 inactive and NPR1 activator 2.5.
Screening Cn1ccsc1=NC(=O)c1ccc([N+](=O)[O-])o1 returned GC-B act -3.3, Granule exo inh 0.4, Myeloid diff 2 active and NPR1 activator -0.4.
`COc1cc2c(cc1OC)CN(c1ccc(F)cc1[N+](=O)[O-])CC2` gave GC-B act -3.4, Granule exo inh -8.5, Myeloid diff 2 inactive and NPR1 activator -5.7.
For CCN1CCN(CCNC(=O)c2ccc(/C=C3\Sc4ccccc4N(Cc4ccccc4F)C3=O)cc2)CC1 the results were GC-B act 6.7, Granule exo inh 72.2*, Myeloid diff 2 inactive and NPR1 activator -5.4.
`CCCCOCCCNC(=O)C[C@@H]1C[C@@]2(C(=O)OC)CC(C)(C)CC=C2N(Cc2ccco2)C1=O` gave GC-B act 2.8, Granule exo inh 1.0, Myeloid diff 2 inactive and NPR1 activator 0.2.
CCN1C(=O)C(=CC=CN(C)c2ccccc2)SC1=S was read as GC-B act 2.3, Granule exo inh -0.6, Myeloid diff 2 active and NPR1 activator 0.1.
Screening CCCc1nc(C)c2c(=O)[nH]c(-c3cc(S(=O)(=O)N4CCN(CC)CC4)ccc3OCC)nn12 returned GC-B act 64.6*, Granule exo inh 4.4, Myeloid diff 2 inactive and NPR1 activator 52.7*.
For O=C(OC12CCCN(C1)/C(=C/c1cccc(Cl)c1)C2)c1ccc(F)cc1 (centres undefined) the results were GC-B act 2.3 and NPR1 activator -3.3.
COCCn1c(SCC(=O)Nc2cc(C)on2)nc2c([nH]c3ccccc32)c1=O was read as GC-B act -2.3, Granule exo inh 1.5, Myeloid diff 2 inactive and NPR1 activator 49.9*.
For CC1(C)Cc2c(c(N3CCOCC3)nc3sc4c(NCC5CCCO5)nnnc4c23)CS1 (centres undefined) the results were GC-B act 48.9*, Granule exo inh 5.0, Myeloid diff 2 inactive and NPR1 activator 38.5.

Screening results (PubChem BioAssay)
